In PubChem BioAssay (Tox21):
Several values for one entry are separate records, joined by “and”; a condition that tells them apart may be missing. Equal entries are not always repeated. Records with an inconclusive call do not appear. Activity calls are given as the source filed them. Unless noted, calls come from the whole dose curve; as a rule, active = well fitted curve in the direction sought with a large enough effect in the repeat runs; inconclusive = weak or mixed curves; inactive = no such curve, though single readings can be large; an effect the other way counts as inactive or inconclusive.

How the values were obtained:
[1] = qHTS assay to identify small molecule agonists of the hypoxia (HIF-1) signaling pathway - cell viability counter screen (AID 1224844; calls by dose curve; note: nearly all actives have a fitted effect of over 50% in size)
In short: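 HRE-bla ME-180; 0.5% dFBS; cpd 17 h, 37C, 5% CO2; CellTiter-Glo lum., 30 min RT, post-FRET read, same wells.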

[2] = qHTS assay to identify small molecule agonists of H2AX (AID 1224845; active = well fitted activation curve with a large enough effect in the signal ratio in the repeat runs, not every such curve was filed as active; the % refers to the signal ratio)
In short: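 Wild-type CHO-K1 cells, plated overnight, exposed 3hr at 37C to 15 concentrations (0.76% DMSO final). Lysed, then HTRF anti-pH2AX (S139) cryptate and anti-H2AX-d2 antibodies, 24 hr room temperature; 665/620 nm emission read.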

[3] = qHTS assay to identify small molecule agonists of the hypoxia (HIF-1) signaling pathway (AID 1224846; active = well fitted activation curve with a large enough effect in the signal ratio in the repeat runs, not every such curve was filed as active; the % refers to the signal ratio)
In short: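 Reporter induction in HRE-bla ME-180 cells is taken as agonism: cells sit 5 hrs after plating, receive compounds or DMSO only, incubate 17 hrs at 37C under 5% CO2, and are loaded with CCF4-AM for beta-lactamase FRET measurement.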

[4] = qHTS assay to identify small molecule agonists of H2AX - cell viability counter screen (AID 1224847; calls by dose curve; note: top concentration of the series differs between compounds; nearly all actives have a fitted effect of over 30% in size)
In short: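 After overnight plating of 1000 CHO-K1 cells per well, a 15-concentration compound series was applied for 3 hr at 37C. Luminescence from CellTiter-Glo, read following 30 min at room temperature, reflected cell viability.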

[5] = qHTS RealTime-Glo MT Cell Viability Assay in HepG2 cells - 24 hour (AID 1224867); note: nearly all actives have a fitted effect of over 50% in size
In short: (§1)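 Viability was tracked continuously by NanoLuc luminescence from prosubstrate reduced by living HepG2 cells, at successive time points over 40 h of compound exposure. Cells with reagent were preincubated 5 h at 37 °C before compound addition.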

[6] = qHTS RealTime-Glo MT Cell Viability Assay in HEK293 cells - 32 hour (AID 1224868); note: top concentration of the series differs between compounds; nearly all actives have a fitted effect of over 50% in size
In short: (§2)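 Viability tracked continuously by luminescence as live cells reduce a prosubstrate for NanoLuc; HEK293 cells preincubated 5 h, compound-treated at 37 C, and read at 0, 8, 16, 24, 32 and 40 h.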

[7] = qHTS RealTime-Glo MT Cell Viability Assay in HepG2 cells - 40 hour (AID 1224870); note: nearly all actives have a fitted effect of over 50% in size
In short: (§3)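 HepG2 cells (600/well) mixed with RealTime-Glo MT reagent, settled 5 h at 37 C/5% CO2 before compound addition. Nonlytic NanoLuc luminescence from viable-cell prosubstrate reduction read repeatedly during 40 h treatment at 37 C.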

[8] = A CellTox Green Cytotoxicity Assay to monitor cytotoxicity in HEK293 cells - 40 hour (AID 1224871); note: nearly all actives have a fitted effect of over 45% in size; note: potency is the fitted concentration of half-maximal effect
In short: (§4)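 Tox21 screen in HEK293: membrane-impermeant cyanine dye fluoresces on binding dead-cell DNA; compound pinned 5 h post-seeding, plates held at 37 C, signal read repeatedly through 40 h.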

[9] = qHTS RealTime-Glo MT Cell Viability Assay in HEK293 cells - 16 hour (AID 1224872)
In short: as §2

[10] = qHTS RealTime-Glo MT Cell Viability Assay in HepG2 cells - 8 hour (AID 1224873); note: nearly all actives have a fitted effect of over 55% in size
In short: as §3

[11] = qHTS RealTime-Glo MT Cell Viability Assay in HEK293 cells - 40 hour (AID 1224874); conditions: RealTime-Glo luminescence; max response: hits give low values; note: nearly all actives have a fitted effect of over 50% in size
In short: (§5)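 HEK293 + NanoLuc + prosubstrate, 600 cells/well; 5 h, 37 C/5% CO2; compound 23 nL in DMSO by pintool; 37 C; luminescence read at 0, 8, 16, 24, 32 and 40 h time points.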

[12] = A CellTox Green Cytotoxicity Assay to monitor cytotoxicity in HEK293 cells - 24 hour (AID 1224875); note: series mostly up to about 77 µM; nearly all actives have a fitted effect of over 45% in size
In short: as §4

[13] = A CellTox Green Cytotoxicity Assay to monitor cytotoxicity in HepG2 cells - 16 hour (AID 1224876); note: nearly all actives have a fitted effect of over 45% in size
In short: (§6)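 Measurements at 0, 8, 16, 24, 32 and 40 h of treatment captured CellTox Green fluorescence in HepG2 cells that had been co-plated with reagent and preincubated 5 h at 37 C/5% CO2.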

[14] = qHTS RealTime-Glo MT Cell Viability Assay in HepG2 cells - 32 hour (AID 1224877); note: nearly all actives have a fitted effect of over 55% in size
In short: as §1

[15] = A CellTox Green Cytotoxicity Assay to monitor cytotoxicity in HepG2 cells - 24 hour (AID 1224878); note: nearly all actives have a fitted effect of over 45% in size
In short: as §6

[16] = qHTS RealTime-Glo MT Cell Viability Assay in HEK293 cells - 0 hour (AID 1224880)
In short: as §5

[17] = A CellTox Green Cytotoxicity Assay to monitor cytotoxicity in HEK293 cells - 32 hour (AID 1224881); note: nearly all actives have a fitted effect of over 40% in size
In short: as §4

[18] = A CellTox Green Cytotoxicity Assay to monitor cytotoxicity in HEK293 cells - 0 hour (AID 1224869); note: nearly all actives have a fitted effect of over 50% in size
In short: as §4

[19] = A CellTox Green Cytotoxicity Assay to monitor cytotoxicity in HepG2 cells - 40 hour (AID 1224879); note: nearly all actives have a fitted effect of over 40% in size
In short: as §6

[20] = qHTS assay to identify small molecule antagonists of the estrogen related receptor (ERR) signaling pathway from Tox21 library (AID 1224848); note: nearly all actives have a fitted effect of over 50% in size
In short: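 Quantitative high-throughput format: ERR reporter cells (2,000/well) pre-incubated 6 h, treated 18 h at 37 C with compounds in DMSO alongside positive and negative controls, then read by ONE-Glo luminescence.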
% is set by controls: 0 for no effect and ±100 for the full control effect.

C=CCc1ccc(OC)c(OC)c1
inactive: outcome [1] | outcome [2] | outcome [3] | outcome [4] | Potency [5] | Potency [6] | outcome [7] | Potency [8] | Potency [9] | Potency [10] | max response [11] 0.535% and 0.477% | Potency [12] | outcome [13] | outcome [14] | Potency [15] | outcome [16] | Potency [17]

O=[N+]([O-])c1ccc2nc[nH]c2c1
inactive: outcome [1] | outcome [2] | outcome [3] | outcome [4] | Potency [5] | Potency [6] | outcome [7] | Potency [8] | Potency [9] | Potency [10] | max response [11] 4.04% and -21.2% | Potency [12] | outcome [13] | outcome [14] | Potency [15] | outcome [16] | Potency [17]

O=C(OCC1CCC2OC2C1)C1CCC2OC2C1 (stereo not given)
inactive: outcome [1] | outcome [2] | outcome [3] | outcome [4] | Potency [5] | outcome [18] | outcome [7] | Potency [8] | Potency [9] | Potency [10] | max response [11] 2.18% and 1.6% | Potency [12] | outcome [13] | outcome [14] | Potency [15] | Potency [19] | outcome [16] | Potency [17]

NC(=S)NNC(N)=S
inactive: outcome [1] | outcome [2] | outcome [3] | outcome [4] | Potency [5] | Potency [6] | outcome [7] | Potency [8] | Potency [9] | Potency [10] | max response [11] 7.65% and -11.1% | Potency [12] | outcome [13] | outcome [14] | Potency [15] | Potency [19] | outcome [16] | Potency [17]

OCc1cccc(Oc2ccccc2)c1
inactive: outcome [1] | outcome [2] | outcome [3] | outcome [4] | Potency [5] | Potency [6] | outcome [7] | Potency [8] | Potency [9] | Potency [10] | max response [11] -0.677% and -9.74% | Potency [12] | outcome [13] | outcome [14] | Potency [15] | Potency [19] | outcome [16] | Potency [17]

c1ccc2c(c1)Cc1ccccc1-2
active: Potency [8] 39.5 µM and 54.9 µM
inactive: outcome [1] | outcome [2] | outcome [3] | outcome [4] | Potency [6] | outcome [18] | outcome [7] | Potency [9] | Potency [10] | max response [11] -9.32% and 10% | outcome [13] | outcome [14] | Potency [15] | Potency [19] | outcome [16]

COCCOC(=O)c1ccccc1C(=O)OCCOC
inactive: outcome [1] | outcome [2] | outcome [3] | outcome [4] | Potency [6] | outcome [18] | outcome [7] | Potency [8] | Potency [9] | Potency [10] | max response [11] 0.573% and 0.131% | Potency [12] | outcome [13] | outcome [14] | Potency [15] | Potency [19] | outcome [16] | Potency [17]

CC(O)CC(C)(C)O (stereo not given)
inactive: outcome [1] | outcome [2] | outcome [3] | outcome [4] | Potency [6] | outcome [18] | outcome [7] | Potency [8] | Potency [9] | Potency [10] | max response [11] 13.3% and 0.19% | Potency [12] | outcome [13] | outcome [14] | Potency [15] | Potency [19] | outcome [16] | Potency [17]

c1ccc(Oc2ccccc2)cc1
inactive: outcome [1] | outcome [2] | outcome [3] | outcome [4] | Potency [6] | outcome [18] | outcome [7] | Potency [9] | Potency [10] | max response [11] -2.3% and -6.04% | Potency [12] | outcome [13] | outcome [14] | Potency [15] | Potency [19] | outcome [16] | Potency [17]
active: Potency [8] 50.5 µM

CCCCCCO
inactive: outcome [1] | outcome [2] | outcome [3] | outcome [4] | outcome [18] | outcome [7] | Potency [8] | Potency [9] | Potency [10] | max response [11] -0.525% and 0.519% | Potency [12] | outcome [13] | outcome [14] | Potency [15] | Potency [19] | outcome [16] | Potency [17]

N[C@H](Cc1c[nH]c2ccccc12)C(=O)O
inactive: outcome [1] | outcome [2] | outcome [3] | outcome [4] | outcome [18] | outcome [7] | Potency [8] | Potency [9] | Potency [10] | max response [11] 20.7% and 3.97% | Potency [12] | outcome [13] | outcome [14] | Potency [15] | outcome [16] | Potency [17]

CC1(C)S[C@@H]2[C@H](NC(=O)COc3ccccc3)C(=O)N2[C@H]1C(=O)O
inactive: outcome [1] | outcome [2] | outcome [4] | outcome [20] | outcome [18] | outcome [7] | Potency [8] | Potency [9] | Potency [10] | max response [11] 0.704% and 1.33% | Potency [12] | outcome [13] | outcome [14] | Potency [15] | Potency [19] | outcome [16] | Potency [17]

NCCN1CCNCC1
inactive: outcome [1] | outcome [2] | outcome [3] | outcome [4] | Potency [6] | outcome [7] | Potency [8] | Potency [9] | Potency [10] | max response [11] 1.25% and -21.7% | Potency [12] | outcome [13] | outcome [14] | Potency [15] | outcome [16] | Potency [17]

Clc1ccccn1
inactive: outcome [1] | outcome [2] | outcome [3] | outcome [4] | outcome [7] | Potency [8] | Potency [9] | Potency [10] | max response [11] 5.77% and 7.16% | Potency [12] | outcome [13] | outcome [14] | Potency [15] | Potency [19] | outcome [16] | Potency [17]
